Reference: PubChem BioAssay (NCI)
About 79,000 compounds went through this panel and 15% of them were active in at least one assay; those are over-represented in the sample as a whole. No stated cut-off is given here; in the data, active means growth inhibition above about 70%; inactive means the rest.

Columns and labels:
[1] = NCI Yeast Anticancer Drug Screen. Data for the rad50 strain (AID 155);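 further: 0% = growth of vehicle-only cultures of the same strain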; conditions: S. cerevisiae rad50 strain growth inhibition; at 50.0 µM; stronger effect = higher value
Procedure, shortened: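 A DNA repair-deficient yeast mutant serves as the test organism; compound-induced growth inhibition is calculated against vehicle-treated cells.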

[2] = NCI Yeast Anticancer Drug Screen. Data for the mec2-1 strain (AID 157); conditions: S. cerevisiae mec2-1 strain, at 50.0 µM, stronger effect = higher value
Procedure, shortened: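 Compounds were applied to mec2-1 yeast cells. Their growth was then compared with that of vehicle-treated cultures to give growth inhibition.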

[3] = NCI Yeast Anticancer Drug Screen. Data for the sgs1 mgt1 strain (AID 161);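 further: 0% = growth of cultures given vehicle only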; conditions: S. cerevisiae sgs1 mgt1 strain, at 50.0 µM, stronger effect = higher value
Procedure, shortened: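 Yeast cells carrying a defined DNA-repair defect were exposed to test compounds. Growth inhibition was measured relative to vehicle-treated controls.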

[4] = NCI Yeast Anticancer Drug Screen. Data for the cln2 rad14 strain (AID 165);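 further: 0% = growth equal to vehicle treated cultures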; conditions: S. cerevisiae cln2 rad14 strain, at 50.0 µM, stronger effect = higher value
Procedure, shortened: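 Strain: cln2 rad14 yeast, altered in cell cycle control and DNA damage repair. Read-out: growth inhibition vs vehicle.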

[5] = NCI Yeast Anticancer Drug Screen. Data for the bub3 strain (AID 167); conditions: S. cerevisiae bub3 mutant strain, at 50.0 µM, stronger effect = higher value
Procedure, shortened: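 Inhibition values come from growth of compound-treated mutant yeast normalised to vehicle-treated controls.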

[6] = NCI Yeast Anticancer Drug Screen. Data for the mlh1 rad18 strain (AID 175); conditions: S. cerevisiae mlh1 rad18 strain growth inhibition; at 50.0 µM; stronger effect = higher value
Procedure, shortened: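 A repair-deficient yeast strain is exposed to test compound, and growth is scored relative to vehicle-treated controls.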

Measured: growth inhibition

Cc1ccc(Cl)c2c1C(=O)c1ccccc1C2=O
inactive: [1] 24.2% | [2] 7.65% | [3] 3.3% | [4] 14.8% | [5] 5.6% | [6] 23.9%

COC(=O)C(=O)C(C)C(=O)C(C)c1nc(NC(=O)Nc2ccc(Cl)cc2)n[nH]1 (stereo not given)
inactive: [1] 1.65% | [2] -3.7% | [3] 3% | [4] -32% | [5] 13.4% | [6] 7.1%

CNC(=O)Nc1[nH]c(=O)ncc1Cl
inactive: [1] 6.45% | [2] -0.35% | [3] 8.95% | [4] -5.1% | [5] 16.2% | [6] 5.2%

C=C1CN=C(Nc2ccc(F)cc2F)S1
inactive: [1] -0.15% | [2] 7.3% | [3] -14.6% | [4] 8.15% | [5] 1.75% | [6] 2.65%

NC(=O)NC1CC1c1ccccc1 (stereo not given)
inactive: [1] -6.6% | [2] 4.1% | [3] -2.7% | [4] 22.1% | [5] -10.3% | [6] -1.45%

CC(=O)O[C@H]1[C@@H]2[C@@H]3[C@@H](C[C@H]1C)[C@@H](C)CO[C@@]1(C)CC/C=C(/C)C[C@@H]2O[C@@H]31
inactive: [1] -3.9% | [2] -1.75% | [3] 0.15% | [4] -19.1% | [5] -12.8% | [6] -8.95%

CC(=O)N(C)c1ccc(N)cc1
inactive: [1] 33.5% | [2] 25.2% | [3] 24.9% | [4] -2.35% | [5] 31.8% | [6] 36.5%

COc1ccc2c(c1)C(=O)OCCC2
inactive: [1] 25.4% | [2] 17.5% | [3] -26.6% | [4] 10.3% | [5] -36.4% | [6] -9.95%

CC1=CC2=NCC(O)CN2C=C1 (stereo not given)
inactive: [1] -4.2% | [2] 28.6% | [3] 9.25% | [4] 12.8% | [5] 14.4% | [6] 2.2%

COc1ccc(NC(=O)C(=O)c2c(O)c3ccc(O)cc3oc2=O)c([N+](=O)[O-])c1
inactive: [1] 14.4% | [2] 9.95% | [3] 1% | [4] 3.95% | [5] -2.85% | [6] -6.1%

O=S(=O)(O)c1ccc[n+]([O-])c1
inactive: [1] 5.7% | [2] 15.4% | [3] -0.05% | [4] 39.5% | [5] 9.1% | [6] -8.2%

CCOC(=O)Cc1ccccn1
inactive: [1] 5.8% | [2] -22.5% | [3] -37.7% | [4] -14.3% | [5] -14.9% | [6] -6%

Cc1nc2cccc([N+](=O)[O-])c2n1CCCN(C)C
inactive: [1] 1.7% | [2] 6.5% | [3] 11.9% | [4] -8.9% | [5] 18.3% | [6] 10.1%

CC(C)(C)c1ccc(O)c(Sc2cc(C(C)(C)C)ccc2O)c1
inactive: [1] 5.8% | [2] -24.9% | [3] 7.95% | [4] -33.4% | [5] 12.6% | [6] -15.2%

CCN(CC)CCCC(C)Nc1nncc2ccccc12 (stereo not given)
inactive: [1] -19.2% | [2] -2.1% | [3] 2.55% | [4] -17.3% | [5] -1.3% | [6] -8.95%

O=C(O)C1(Br)CC1(c1ccccc1)c1ccccc1 (stereo not given)
inactive: [1] 28.2% | [2] 5.25% | [3] 3.65% | [4] -14.1% | [5] -0.7% | [6] 26.1%

COc1cc(OC)c2c(=O)cc(-c3ccc(OC)c(OC)c3OC)oc2c1
inactive: [1] -31.8% | [2] -23.6% | [3] -30.1% | [4] -2.3% | [5] -18.4% | [6] -40.5%

CC(Cl)CN1c2ccccc2Sc2ccc(Cl)cc21 (stereo not given)
inactive: [1] 33% | [2] -5.4% | [3] 2.35% | [4] 23% | [5] 5.35% | [6] 16.8%

C=CCCCCCCCCC(=O)NCC1CC1
inactive: [1] -10.8% | [2] -7.1% | [3] 2.5% | [4] -44.8% | [5] -27.9% | [6] -4.75%

CC(=O)C(CN1CCOCC1)C(C)(C)O (stereo not given)
inactive: [1] 2.9% | [2] 31.8% | [3] 15.6% | [4] -6.35% | [5] 2.8% | [6] 12.4%
